Source: PubChem BioAssay (NCI)
Compounds without any hit were thinned out: in the full panel of roughly 83,000, 20% have a hit.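 Interpretation: 100, growth as untreated; towards 0, rising growth inhibition; 0, no net growth; 0 to -100, cell death. Compounds scoring below 10 were considered active.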 Unmarked numbers belong to inactive results. The source made the active and inactive calls.

What was measured:
Assay in all cases: NCI-60 one-dose screen, 48 h (100 = growth as untreated, 0 = no growth, -100 = all killed)
Details in all cases: 10 µM
HT29 colon = system: HT29 colon
SNB-75 CNS = system: SNB-75 CNS
SNB-19 CNS = system: SNB-19 CNS
U251 CNS = system: U251 CNS
PC-3 prostate = system: PC-3 prostate
SK-MEL-5 melanoma = system: SK-MEL-5 melanoma
UACC-62 melanoma = system: UACC-62 melanoma
LOX IMVI melanoma = system: LOX IMVI melanoma
SK-MEL-28 melanoma = system: SK-MEL-28 melanoma
SK-MEL-2 melanoma = system: SK-MEL-2 melanoma

Row | Structure (SMILES) | growth (HT29 colon) | growth (SNB-75 CNS) | growth (SNB-19 CNS) | growth (U251 CNS) | growth (PC-3 prostate) | growth (SK-MEL-5 melanoma) | growth (UACC-62 melanoma) | growth (LOX IMVI melanoma) | growth (SK-MEL-28 melanoma) | growth (SK-MEL-2 melanoma)
1 | Cc1cc(C)c2c(n1)sc1c(Nc3ccc(Cl)cc3)ncnc12 | 27.5% | 32.7% | 10.4% | 22.5% | 49.2% | 32.7% | -11% (active) | -16.9% (active) | 55.3% | 82.8%
2 | CC(=O)n1c(-c2ccc(Cl)c(Cl)c2)cn(-c2ccc(Cl)cc2)c1=O | 12.8% | -0.456% (active) | 18.4% | 26.6% | -31.2% (active) | 9.15% (active) | 18% | 18.2% | 7.17% (active) | 80.9%
3 | O=C(CSSCC(=O)c1ccc(Cl)cc1)c1ccc(Cl)cc1 | 92.6% | 62% | 52.8% | 53.7% | 61.1% | 29.7% | 57.8% | 40.7% | 59.5% | 79.5%
4 | Oc1[nH]c2ccc(Cl)cc2c1/C=c1/ccc2c(c1)N=C(c1cccs1)N=2 | 43.8% | 6.31% (active) | 62% | 61.3% | 62.5% | 52.8% | 53.6% | 42.5% | 71.1% | 73.5%
5 | O=c1[nH]c2ccc(Cl)cc2c2ccccc12 | 70.3% | 33.2% | 65.9% | 65.9% | 92.8% | 70.6% | 88.3% | 98.5% | 94.6% | 107%
6 | CCCCCCCCCCCC[n+]1ccc(C(N)=O)cc1 | 5.01% (active) | -4.25% (active) | 18.6% | -3.1% (active) | -18.2% (active) | -6.99% (active) | 29% | 25.6% | 57.8% | 30.9%
7 | CCC(=O)N1C/C(=C/c2ccc(OC)cc2)C(=O)/C(=C/c2ccc(OC)cc2)C1 | -35.5% (active) | 52.9% | 68.2% | 4.41% (active) | 16.2% | 15.7% | 27.3% | -58.7% (active) | 19.2% | 82.3%
8 | CCOC(=O)N1C/C(=C/c2ccc(OC)cc2)C(=O)/C(=C/c2ccc(OC)cc2)C1 | -58.4% (active) | 48.8% | 78% | 12% | 46.5% | 21.6% | 44.6% | -72.2% (active) | 58.6% | 75.1%
9 | COc1ccc(-c2cc(-c3ccc(N(C)C)cc3)c(C#N)c(N3CCCC3)n2)cc1 | 63.2% | 99.7% | 90.1% | 86% | 82.2% | 58.5% | 102% | 34.2% | 93.4% | 84%
10 | Nc1c(C(=O)Nc2ccccc2)sc2nc3c(cc12)CCCC3 | 10.1% | 20.6% | 64% | 21.7% | 25.4% | 31.8% | 47.8% | 53.3% | 56% | 51.5%
11 | CC(=O)O[C@]1(C)CC[C@H]2[C@H](CNCCc3ccc(Cl)cc3)C(=O)O[C@@H]2C2=C(C)C(=O)C[C@H]21 | 90% | 64.1% | 79.4% | 91.3% | 86.9% | 92.2% | 97.9% | 90.6% | 101% | 114%
12 | COc1cc(-c2cc(C(=O)N3CCN(C(=O)c4ccccc4NCc4cccs4)CC3)nc3cc(-c4ccccc4)nn23)cc(OC)c1OC | 28% | 71% | 85.1% | 72.1% | 34% | 37.9% | 60% | 70% | 81.5% | 68.4%
13 | O=C1/C(=C\c2ccc(F)cc2)CN(C(=O)c2ccccc2F)C/C1=C\c1ccc(F)cc1 | -37% (active) | 52.9% | 33.4% | -63% (active) | -34.3% (active) | -58.6% (active) | -77.6% (active) | -80.8% (active) | -72.5% (active) | 30.4%
